The source of these data is PubChem BioAssay (NCATS).

In experiment [1] the target is Lysosomal acid glucosylceramidase (Homo sapiens) (UniProt P04062). The experiment can be described thus: Glucocerebrosidase-p2 (AID 348; in the data active = potency below about 10 µM; note: potency is the fitted concentration of half-maximal effect). As to conditions: purified GBA, blue fluorogenic substrate, 40 min. An outline of the steps:
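Normal human glucocerebrosidase (0.2 nM) with blue fluorogenic substrate (80 uM final) in citrate/phosphate pH 5.9 with 10mM sodium taurocholate, 0.01% tween-20; 40 min RT, NaOH/glycine stop; fluorescence Ex 365/Em 440; AC50 from a titration from 0.6 nM upwards.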

Experiment [2] is described as follows: AP1 Signaling Pathway (AID 357; active = well fitted curve in either direction with a large enough effect, not every such curve was filed as active; note: % is set by controls: 0 for no effect and ±100 for the full control effect). As to conditions: ME-180 AP-1-bla reporter, EGF-induced, beta-lactamase ratio, 5 h; at 7.69 µM (top of the series) unless noted. An outline of the steps: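 Cells are seeded overnight, exposed to compound titrations and an EC50 level of EGF for 5 hours at 37 °C, then loaded with CCF4 dye for 2.5 hours. Beta-lactamase activity under the AP-1 element is read as a blue/green ratio.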

Experiment [3] addresses Cytochrome P450 1A2 (Homo sapiens) (UniProt P05177). The experiment in a line: p450-cyp1a2 (AID 410; calls by dose curve; note: potency is the fitted concentration of half-maximal effect). The note with it: recombinant CYP1A2, luciferin-ME demethylation, luminescence; series mostly up to 57 µM. An outline of the steps:
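20nM CYP1A2, 100uM Luciferin-ME (=Km), 100mM KPO4; cpd 10 min RT; +NADPH regen, 60 min RT; stop/detect 20 min; luminescence. Normalized to furafylline 57 uM = full inhibition.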

Experiment [4] can be described thus: NFAT Signaling Pathway (AID 444; active = well fitted curve in either direction with a large enough effect, not every such curve was filed as active;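 note: carbachol stimulus at about its EC50 of 1 µM final; % is set by controls: 0 for no effect and ±100 for the full control effect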). The note with it: Jurkat NFAT-bla M1, carbachol, beta-lactamase ratio, 5 h; at 7.69 µM (top of the series) unless noted. An outline of the steps: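 Jurkat cells carrying an NFAT-driven β-lactamase reporter and co-transfected muscarinic M1 receptor were treated with compound plus carbachol (1 uM final, an EC50 level) for 5 h at 37 °C. CCF4 loading followed for 1 h at RT; 460/530 nm ratio gave %activity.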

Experiment [5] is described as follows: Stat Signaling Pathway (AID 446; active = well fitted curve in either direction with a large enough effect, not every such curve was filed as active;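 note: ME-180 cervical cancer cells given 40 pM IL-6 alongside compound; SIE-controlled beta-lactamase reporter measured as 460/530 nm FRET emission ratio; % is set by controls: 0 for no effect and ±100 for the full control effect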). The note with it: ME-180 (cervical carcinoma) SIE beta-lactamase reporter, IL-6 stimulated, 5 h; at 7.69 µM (top of the series) unless noted. An outline of the steps:
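Compound effects on IL-6-induced STAT reporter activity were measured in ME-180 cells. After overnight culture, cells were co-treated with 40 pM IL-6 for 5 hrs before beta-lactamase substrate loading at room temperature.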

For experiment [6], the target named is Glucocorticoid receptor (Homo sapiens) (UniProt P04150). The experiment in a line: GR-GFP Redistribution (AID 450;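 active = compounds whose dose series gives a full or clear partial fitted curve of increased nuclear translocation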; note: potency is the fitted concentration of half-maximal effect). The note with it: U2OS GR-GFP nuclear translocation, laser cytometry, 2 h.
Experiment [7] shares this target. The experiment can be described thus: GR-EFC Redistribution (AID 451; calls by dose curve; note: potency is the fitted concentration of half-maximal effect). As to conditions: CHO-K1 GR-EFC translocation, beta-gal luminescence, 2 h. An outline of the steps:
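CHO-K1 cells stably expressing nuclear-localized β-gal enzyme acceptor and GR fused C-terminally to the enzyme donor fragment; ligand-driven nuclear translocation restores β-gal by complementation. Compounds titrated up to 46 uM final, 2 h at 37 °C; luminescence read.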

The target of experiment [8] is Mitogen-activated protein kinase 10 (Mus musculus) (UniProt Q61831). The experiment in a line: JNK3 AlphaScreen Assay (AID 530; active = well fitted curve in either direction with a large enough effect, not every such curve was filed as active;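 note: kinase came from lysate of stimulated human HepG2 cells; signal reports phosphorylation of biotinylated GST-cJun 1-79 at Ser73 with 10 µM ATP; % is set by controls: 0 for no effect and ±100 for the full control effect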). The note with it: JNK3 lysate, c-Jun phosphorylation; series mostly up to 57.1 µM. An outline of the steps:
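Biotinylated GST-cJun(1-79) served as substrate for JNK3 in HepG2 lysates stimulated with IL-1beta and TNF-alpha. ATP was 10 uM final, pH 7.6. Ser73 phosphorylation was quantified by AlphaScreen (680 nm excitation).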

Experiment [9] has as its target Cytochrome P450 3A4 (Homo sapiens) (UniProt P08684). The experiment in a line: qHTS Assay for Inhibitors and Substrates of Cytochrome P450 3A4 (AID 884). Note: potency is the fitted concentration of half-maximal effect; nearly all actives have a fitted effect of over 50% in size. The note with it: recombinant CYP3A4, Luciferin-PPXE luminescence; series mostly up to 57.1 µM. An outline of the steps:
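Luminescent readout of luciferin produced by CYP3A4 (20 nM) dealkylation of Luciferin-PPXE, 25 uM (its KM). NADPH-driven reaction ran 60 min at RT after 10 min compound preincubation; data scaled to 57 uM ketoconazole as 100% inhibition.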
A general note: In qHTS, concentration-response curves come from the screen itself.

Experiment [10] shares this target. The experiment in a line: qHTS Assay for Activators of Cytochrome P450 3A4 (AID 885). Note: nearly all actives have a fitted effect of over 65% in size. The note with it: recombinant CYP3A4, Luciferin-PPXE luminescence, 60 min; series mostly up to 57.1 µM. An outline of the steps:
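CYP3A4 activity: Luciferin-PPXE O-dealkylation, 25uM substrate, 200mM KPO4, RT throughout. Read-out is luciferase luminescence; higher values reflect activation.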

Experiment [11] is described as follows: Confirmation and Secondary Assay for Modulators of Hemoglobin Beta Chain Splicing at IVS2 654 locus (AID 910).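 Note: per-well total GFP intensity by laser scanning cytometry after 2-day treatment; % of control where 0% means no effect.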 The note with it: HeLa EGFP-654 splicing reporter, GFP fluorescence, 48 h; series mostly up to 38.3 µM. An outline of the steps:
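HeLa cells stably carrying EGFP interrupted by mutant beta-globin IVS2-654 intron (CMV-driven) were treated with compound for 2 days at 37C; corrected splicing was scored as total peak GFP intensity per well (488 nm excitation, 500-520 nm emission).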

A short description of experiment [12]: Confirmation and Secondary Assay for Modulators of Hemoglobin Beta Chain Splicing at IVS2 705 locus (AID 930).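 Note: HeLa cells stably expressing the EGFP-705 splicing reporter; % of control where 0% means no effect.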 The note with it: HeLa EGFP-705 splicing reporter, GFP fluorescence, 48 h; series mostly up to 38.3 µM. An outline of the steps: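 Assay measures total GFP intensity per well in HeLa EGFP-705 cells after 2 days with compound; mis-splicing normally truncates EGFP, so fluorescence indicates corrected splicing.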

Experiment [13] is described as follows: qHTS Assay for Lipid Storage Modulators (AID 1519; calls by dose curve). The note with it: Drosophila S3 cells, BODIPY lipid droplet/cell ratio, laser cytometry, cells loaded with oleic acid; for activity change, negative = inhibition: at 57.5 µM (top of the series). An outline of the steps: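 Cells seeded at 5,000 per well were treated with compounds over a concentration series and loaded with oleic acid (400 uM, as added). Lipid droplet fluorescence (488 nm excitation, 500-530 nm channel) was read by laser-scanning cytometry and normalized to 20 uM Triacsin C.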

Experiment [14] addresses Ubiquitin carboxyl-terminal hydrolase 1 (Homo sapiens) (UniProt O94782). The experiment in a line: Inhibitors of USP1/UAF1: Pilot qHTS (AID 504865).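 Note: rhodamine fluorescence freed from ubiquitin-rhodamine substrate followed over time; top concentration of the series differs between compounds; % is set by controls: 0 for no effect and ±100 for the full control effect; nearly all actives have a fitted effect of over 35% in size.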 The note with it: purified USP1/UAF1, Ub-rhodamine cleavage fluorescence; series mostly up to 54.9 µM. An outline of the steps:
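1nM USP1/UAF1 + cpd, 15 min RT; start w/ Ub-Rho 150nM final; kinetic FL 480/540 nm, 6 reads q60 s. Buffer 50mM HEPES pH 7.8, 0.5mM EDTA, 1mM TCEP, 0.01% Tween-20, 0.1 mg/ml BSA.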

Experiment [15] can be described thus: Primary qHTS for small molecule stabilizers of the endoplasmic reticulum resident proteome: Secreted ER Calcium Modulated Protein (SERCaMP) assay (AID 1508630). Note: % is set by controls: 0 for no effect and ±100 for the full control effect. The note with it: SH-SY5Y GLuc-SERCaMP (Gaussia luciferase released on ER calcium loss) secretion, thapsigargin, luminescence; series mostly up to 38.4 µM. An outline of the steps:
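The SH-SY5Y reporter protocol was run at 3 concentrations up to 38.3 uM (primary) or 11 concentrations (follow-up): 16 h compound, 100 nM thapsigargin for 4 h, then extracellular luciferase luminescence.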

In experiment [16] the target is 3',5'-cyclic-AMP phosphodiesterase 4B (Homo sapiens) (UniProt Q07343). The experiment in a line: qHTS Assay for Inhibitors of PDE-IV (AID 607; active = well fitted activation curve with a large enough effect in the main read-out, with a control signal flat, not every such curve was filed as active; note: % of control where 0% means no effect). As to conditions: HEK293 ACTOne CNG channel cells, membrane potential fluorescence; series mostly up to 22.9 µM. An outline of the steps:
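ACTOne HEK293 cells carry a modified cAMP-gated CNG channel and express endogenous PDE4; plated 1000 cells/well, compounds up to 22.9 uM final. Membrane-potential dye fluorescence (ex 535/em 590) was read; parental cells received 10 uM forskolin + 100 uM RO 20-1724.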

For experiment [17], the target named is Cytochrome P450 2C19 (Homo sapiens) (UniProt P33261). The experiment can be described thus: qHTS Assay for Inhibitors and Substrates of Cytochrome P450 2C19 (AID 899). Note: potency is the fitted concentration of half-maximal effect; nearly all actives have a fitted effect of over 60% in size. As to conditions: recombinant CYP2C19, luciferin-H EGE luminescence; series mostly up to 57.1 µM. An outline of the steps: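 Human CYP2C19 (5nM) with Luciferin-H EGE at 10uM (its KM) in 50mM KPO4 was preincubated with compound for 10 min at 37C. NADPH regeneration started a 60 min 37C reaction. Luciferin was read by luminescence, normalized to 57uM ketoconazole.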

The mark [18] stands for this setting: measured here: cell count channel max response.
Setting [19] is: measured here: lipid channel max response.

The structures appear in SMILES notation. Results filed as inconclusive are left out. Activity calls are given as the source filed them. Unless noted, calls come from the whole dose curve; as a rule, active = well fitted curve in the direction sought with a large enough effect; inconclusive = small, poorly fitted or top-dose-only effect, or another doubt; inactive = no such curve, though single readings can be large; an effect the other way counts as inactive or inconclusive.

Cytochrome P450 1A2 (Homo sapiens), sequence (P05177 whole entry, looked up): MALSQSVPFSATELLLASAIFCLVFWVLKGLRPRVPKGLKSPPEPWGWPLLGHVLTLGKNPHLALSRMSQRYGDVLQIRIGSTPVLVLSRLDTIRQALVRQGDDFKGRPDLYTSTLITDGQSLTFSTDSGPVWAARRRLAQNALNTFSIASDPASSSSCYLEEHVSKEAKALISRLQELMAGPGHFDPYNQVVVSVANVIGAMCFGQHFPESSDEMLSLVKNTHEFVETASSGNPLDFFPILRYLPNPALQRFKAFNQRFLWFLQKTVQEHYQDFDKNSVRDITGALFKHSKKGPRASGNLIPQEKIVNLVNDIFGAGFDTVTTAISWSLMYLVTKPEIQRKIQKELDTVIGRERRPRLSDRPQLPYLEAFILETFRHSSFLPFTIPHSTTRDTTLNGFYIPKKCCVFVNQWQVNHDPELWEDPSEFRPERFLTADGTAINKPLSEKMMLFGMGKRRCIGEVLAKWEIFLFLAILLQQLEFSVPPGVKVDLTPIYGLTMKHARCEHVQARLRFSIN
Cytochrome P450 3A4 (Homo sapiens), sequence (P08684 whole entry, looked up): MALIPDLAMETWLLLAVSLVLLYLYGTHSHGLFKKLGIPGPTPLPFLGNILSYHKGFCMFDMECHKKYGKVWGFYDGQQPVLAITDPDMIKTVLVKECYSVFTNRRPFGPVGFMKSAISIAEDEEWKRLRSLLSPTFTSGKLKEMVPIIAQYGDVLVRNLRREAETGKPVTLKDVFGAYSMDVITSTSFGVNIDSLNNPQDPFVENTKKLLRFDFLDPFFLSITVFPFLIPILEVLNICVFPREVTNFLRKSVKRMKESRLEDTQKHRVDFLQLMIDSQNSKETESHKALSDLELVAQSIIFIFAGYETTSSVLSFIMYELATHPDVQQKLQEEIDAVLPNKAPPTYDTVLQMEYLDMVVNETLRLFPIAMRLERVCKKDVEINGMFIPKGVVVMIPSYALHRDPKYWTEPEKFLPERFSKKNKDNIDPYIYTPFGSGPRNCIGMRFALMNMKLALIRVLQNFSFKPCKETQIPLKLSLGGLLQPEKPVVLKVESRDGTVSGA
3',5'-cyclic-AMP phosphodiesterase 4B (Homo sapiens), sequence (Q07343 whole entry, looked up): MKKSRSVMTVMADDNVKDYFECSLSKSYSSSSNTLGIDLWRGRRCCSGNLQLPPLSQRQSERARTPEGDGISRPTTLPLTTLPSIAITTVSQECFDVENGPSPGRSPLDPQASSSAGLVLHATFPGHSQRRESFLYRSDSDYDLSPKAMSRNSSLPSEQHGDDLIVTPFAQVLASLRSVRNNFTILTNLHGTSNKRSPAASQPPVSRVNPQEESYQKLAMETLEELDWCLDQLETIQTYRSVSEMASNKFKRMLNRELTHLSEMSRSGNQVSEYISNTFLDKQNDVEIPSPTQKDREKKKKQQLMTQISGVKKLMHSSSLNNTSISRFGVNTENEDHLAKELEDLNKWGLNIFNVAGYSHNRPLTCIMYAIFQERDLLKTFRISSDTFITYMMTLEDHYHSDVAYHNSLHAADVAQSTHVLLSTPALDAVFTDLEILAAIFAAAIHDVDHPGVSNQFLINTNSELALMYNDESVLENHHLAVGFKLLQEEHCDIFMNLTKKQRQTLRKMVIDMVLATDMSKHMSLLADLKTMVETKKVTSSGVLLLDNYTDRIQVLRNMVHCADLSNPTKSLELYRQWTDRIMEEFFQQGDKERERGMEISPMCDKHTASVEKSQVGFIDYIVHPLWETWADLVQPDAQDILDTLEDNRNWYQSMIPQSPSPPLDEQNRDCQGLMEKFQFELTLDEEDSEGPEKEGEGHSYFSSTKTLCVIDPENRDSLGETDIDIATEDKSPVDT
Ubiquitin carboxyl-terminal hydrolase 1 (Homo sapiens), sequence (O94782 whole entry, looked up): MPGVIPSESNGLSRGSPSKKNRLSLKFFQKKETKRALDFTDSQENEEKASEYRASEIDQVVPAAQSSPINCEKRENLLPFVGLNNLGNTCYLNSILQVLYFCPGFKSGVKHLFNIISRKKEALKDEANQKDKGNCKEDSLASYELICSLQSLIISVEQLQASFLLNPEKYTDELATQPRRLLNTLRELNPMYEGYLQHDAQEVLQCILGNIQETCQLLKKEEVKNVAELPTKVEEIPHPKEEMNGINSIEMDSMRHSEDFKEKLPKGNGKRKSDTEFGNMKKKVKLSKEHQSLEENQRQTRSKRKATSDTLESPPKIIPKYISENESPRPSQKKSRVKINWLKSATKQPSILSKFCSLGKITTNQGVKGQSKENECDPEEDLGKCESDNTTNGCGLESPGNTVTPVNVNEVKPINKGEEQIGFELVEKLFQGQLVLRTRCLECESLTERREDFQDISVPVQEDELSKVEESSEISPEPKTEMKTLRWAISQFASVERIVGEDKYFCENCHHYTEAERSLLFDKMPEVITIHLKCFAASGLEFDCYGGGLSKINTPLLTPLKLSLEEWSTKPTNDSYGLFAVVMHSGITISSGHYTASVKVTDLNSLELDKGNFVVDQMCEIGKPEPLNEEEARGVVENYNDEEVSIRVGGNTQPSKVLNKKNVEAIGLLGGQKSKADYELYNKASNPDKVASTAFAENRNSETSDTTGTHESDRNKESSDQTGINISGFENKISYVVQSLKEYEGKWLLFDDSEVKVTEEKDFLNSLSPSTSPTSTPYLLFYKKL
Glucocorticoid receptor (Homo sapiens), sequence (P04150 whole entry, looked up): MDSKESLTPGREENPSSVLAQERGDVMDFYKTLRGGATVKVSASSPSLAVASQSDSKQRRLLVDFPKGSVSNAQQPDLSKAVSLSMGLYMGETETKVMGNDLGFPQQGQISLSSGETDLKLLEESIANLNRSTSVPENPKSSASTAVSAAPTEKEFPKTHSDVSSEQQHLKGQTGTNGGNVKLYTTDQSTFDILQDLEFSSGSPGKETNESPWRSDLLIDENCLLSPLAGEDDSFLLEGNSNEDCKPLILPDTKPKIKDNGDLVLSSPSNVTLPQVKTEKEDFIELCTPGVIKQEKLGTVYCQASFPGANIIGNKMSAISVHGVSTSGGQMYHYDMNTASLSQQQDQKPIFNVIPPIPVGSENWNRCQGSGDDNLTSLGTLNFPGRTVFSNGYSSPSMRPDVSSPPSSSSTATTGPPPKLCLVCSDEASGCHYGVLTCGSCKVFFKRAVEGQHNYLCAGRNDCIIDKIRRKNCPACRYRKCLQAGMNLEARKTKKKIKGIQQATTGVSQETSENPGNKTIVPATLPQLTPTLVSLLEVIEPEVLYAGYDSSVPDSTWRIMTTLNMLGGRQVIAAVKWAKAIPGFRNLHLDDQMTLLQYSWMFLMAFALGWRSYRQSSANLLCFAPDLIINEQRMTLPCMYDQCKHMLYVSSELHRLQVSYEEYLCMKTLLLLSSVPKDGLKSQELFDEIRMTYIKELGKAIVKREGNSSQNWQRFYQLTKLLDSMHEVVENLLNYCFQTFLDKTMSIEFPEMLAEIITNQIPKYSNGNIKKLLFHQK
Lysosomal acid glucosylceramidase (Homo sapiens), sequence (P04062 whole entry, looked up): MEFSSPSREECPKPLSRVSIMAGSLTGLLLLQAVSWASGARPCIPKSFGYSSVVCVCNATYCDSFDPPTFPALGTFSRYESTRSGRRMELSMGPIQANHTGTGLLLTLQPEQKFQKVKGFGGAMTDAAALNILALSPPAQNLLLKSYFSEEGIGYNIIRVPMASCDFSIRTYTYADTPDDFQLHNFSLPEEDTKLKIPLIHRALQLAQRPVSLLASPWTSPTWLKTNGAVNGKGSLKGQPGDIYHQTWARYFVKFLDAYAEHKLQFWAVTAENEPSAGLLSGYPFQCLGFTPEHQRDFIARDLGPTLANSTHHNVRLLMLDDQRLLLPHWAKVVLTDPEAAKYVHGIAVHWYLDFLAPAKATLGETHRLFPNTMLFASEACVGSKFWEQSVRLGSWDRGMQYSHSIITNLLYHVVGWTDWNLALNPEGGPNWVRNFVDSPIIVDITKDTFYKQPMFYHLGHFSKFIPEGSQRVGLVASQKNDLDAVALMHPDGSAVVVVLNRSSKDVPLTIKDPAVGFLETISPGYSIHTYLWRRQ
Cytochrome P450 2C19 (Homo sapiens), sequence (P33261 whole entry, looked up): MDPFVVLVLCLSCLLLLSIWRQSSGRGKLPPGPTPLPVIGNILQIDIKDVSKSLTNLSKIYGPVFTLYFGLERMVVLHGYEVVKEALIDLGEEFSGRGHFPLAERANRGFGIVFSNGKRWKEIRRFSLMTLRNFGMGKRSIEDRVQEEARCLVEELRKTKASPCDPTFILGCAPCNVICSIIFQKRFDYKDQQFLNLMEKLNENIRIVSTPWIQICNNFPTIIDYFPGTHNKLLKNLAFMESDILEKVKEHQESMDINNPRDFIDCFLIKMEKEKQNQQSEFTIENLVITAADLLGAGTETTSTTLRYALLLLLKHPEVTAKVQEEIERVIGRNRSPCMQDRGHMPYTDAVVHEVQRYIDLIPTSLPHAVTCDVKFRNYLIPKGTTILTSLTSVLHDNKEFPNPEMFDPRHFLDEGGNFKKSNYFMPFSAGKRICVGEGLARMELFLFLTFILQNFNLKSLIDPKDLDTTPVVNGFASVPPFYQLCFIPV

With `CS(=O)(=O)Nc1cccc(-c2cncnc2NCc2cccs2)c1`, the Potency is > 11.4 µM (inactive) in [1]; 15.8 µM (active) in experiment [3]; > 46 µM (inactive) in experiment [6]; > 46 µM (inactive) in experiment [7]; 0.398 µM (active) in experiment [9]. Also, the results for the activity change, negative = inhibition in experiment [2], in experiment [4] and in [13] were 5.06% (inactive), 2.17% (inactive) and 4.63% (inactive), respectively. In experiment [5], the activity, negative = inhibition is 12.4% (inactive). Besides, the molecule was called inactive in experiment [8], in experiment [11] and in experiment [12]. Moreover, the Potency entry in [10], in experiment [14] and in [15] was “inactive” throughout. Also, the max response in experiment [13] (setting [18]) amounted to 8.3%; in experiment [13] (setting [19]), 16.7%.
In the case of `CN(C)Cc1ccccc1-c1nc(N2CCOCC2)c2ccccc2n1`, the Potency in experiment [1] is > 11.4 µM (inactive); in [3] it was 20 µM (active); in experiment [6] it was > 46 µM (inactive); in experiment [7] it was > 46 µM (inactive). The results for the activity change, negative = inhibition in [2], in [4] and in experiment [13] were 25.9% (inactive), -1.63% (inactive) and 5.13% (inactive), respectively. Further, the activity, negative = inhibition in [5] is 27.7% (inactive). Besides, the molecule was called inactive in experiment [8], in experiment [11] and in experiment [12]. For the same molecule, the Potency entry in experiment [10], in experiment [14] and in experiment [15] was “inactive” throughout. The max response in experiment [13] (setting [18]) was determined as 11.7%; in experiment [13] (setting [19]), 18.4%.
For the molecule `COc1ccccc1-c1cncnc1NCCc1cnc[nH]1`, the Potency is > 11.4 µM (inactive) in [1]; 1.26 µM (active) in experiment [3]; > 46 µM (inactive) in experiment [6]; > 46 µM (inactive) in [7]; 0.398 µM (active) in [9]; 0.0794 µM (active) in [17]. The results for the activity change, negative = inhibition in experiment [2], in [4] and in experiment [13] were 1.24% (inactive), 3.21% (inactive) and 11.3% (inactive), respectively. Moreover, the activity, negative = inhibition in experiment [5] is -11.6% (inactive). Also, the molecule was called inactive in experiment [8], in [11] and in [12]. Further, the Potency result in experiment [16], in [10], in experiment [14] and in experiment [15] was “inactive” each time. Moreover, the figures for the max response in experiment [13] (setting [18]) and in experiment [13] (setting [19]) were 12.9% and 26.1%, respectively.
As for `Cc1noc(C)c1-c1cc(NC2CC2)ncn1`, the Potency in experiment [1] is > 11.4 µM (inactive); in experiment [3], 0.316 µM (active); in [6], > 46 µM (inactive); in experiment [7], > 46 µM (inactive). For the same molecule, the activity change, negative = inhibition in experiment [2] was -3.03% (inactive); in experiment [4], 3.57% (inactive); in experiment [13], 11% (inactive). Also, the activity, negative = inhibition in experiment [5] was 5.59% (inactive). Also, the molecule was classed as inactive in experiment [8], in [11] and in experiment [12]. The Potency result in experiment [16], in experiment [10], in experiment [14] and in experiment [15] was “inactive” each time. In addition, the results for the max response in [13] (setting [18]) and in experiment [13] (setting [19]) were 17% and 27.1%, respectively.
For `COc1cccc(-c2cncnc2-n2ccnc2)c1`, the Potency in [1] was > 11.4 µM (inactive); in experiment [3], 0.1 µM (active); in experiment [6], > 46 µM (inactive); in experiment [7], > 46 µM (inactive); in [9], 0.316 µM (active); in [17] it was 0.631 µM (active). For the same molecule, the activity change, negative = inhibition was 3.37% (inactive) in experiment [2], -0.356% (inactive) in experiment [4] and 7.42% (inactive) in experiment [13]. Also, the activity, negative = inhibition in [5] was -1.78% (inactive). Further, the outcome in [8], in [11] and in [12] was inactive. Moreover, the Potency result in [16], in experiment [10], in experiment [14] and in experiment [15] was “inactive” in each case. In addition, the max response in [13] (setting [18]) was -2.24%; in experiment [13] (setting [19]), 4.82%.
